Records with an inconclusive call do not appear. Calls of active or inactive are those of the source. Unless noted, calls come from the whole dose curve; as a rule, active = well fitted curve in the direction sought with a large enough effect; inconclusive = small, poorly fitted or top-dose-only effect, or another doubt; inactive = no such curve, though single readings can be large; an effect the other way counts as inactive or inconclusive.
Tests used:
[1] = NS1 protein of Zika virus - qHTS assay to identify small molecule inhibitors in human HEK 293 cells (AID 1347053);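 note: plate controls were infected untreated cells for no effect and uninfected cells for full effect; nearly all actives have a fitted effect of over 55% in size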
Summary of the method: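 Compound-treated (1 h pre-infection) HEK 293 cells infected with ZIKV MR766, MOI = 0.5; after 24 h at 37 C, NS1 read by TR-FRET; data normalized to uninfected and infected controls.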

[2] = target: T1, Tyrosine-protein phosphatase non-receptor type substrate 1 (Homo sapiens) + Leukocyte surface antigen CD47 (Homo sapiens) (UniProt P78324+Q08722); assay: CD47-SIRPalpha protein protein interaction - LANCE assay qHTS validation (AID 1347057; active = well fitted curve in the direction sought with a large enough effect in the signal ratio, with a control signal flat, not every such curve was filed as active; the % refers to the signal ratio; note: 0% is about no effect)
T1 sequence (P78324 whole entry, looked up, the tested form may be a part): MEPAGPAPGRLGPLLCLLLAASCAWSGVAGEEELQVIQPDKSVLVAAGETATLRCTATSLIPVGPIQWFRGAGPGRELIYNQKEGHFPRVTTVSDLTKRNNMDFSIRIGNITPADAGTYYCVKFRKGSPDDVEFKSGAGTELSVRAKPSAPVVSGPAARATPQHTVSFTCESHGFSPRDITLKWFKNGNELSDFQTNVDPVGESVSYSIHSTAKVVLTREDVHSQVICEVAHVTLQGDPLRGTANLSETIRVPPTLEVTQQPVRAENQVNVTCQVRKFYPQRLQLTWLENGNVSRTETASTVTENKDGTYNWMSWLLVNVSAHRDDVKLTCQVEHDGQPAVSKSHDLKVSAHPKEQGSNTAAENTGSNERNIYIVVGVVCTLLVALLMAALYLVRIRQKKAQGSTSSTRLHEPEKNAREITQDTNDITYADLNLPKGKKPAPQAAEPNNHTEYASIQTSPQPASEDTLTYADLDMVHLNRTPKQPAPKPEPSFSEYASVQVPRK
T1 sequence (Q08722 whole entry, looked up, the tested form may be a part): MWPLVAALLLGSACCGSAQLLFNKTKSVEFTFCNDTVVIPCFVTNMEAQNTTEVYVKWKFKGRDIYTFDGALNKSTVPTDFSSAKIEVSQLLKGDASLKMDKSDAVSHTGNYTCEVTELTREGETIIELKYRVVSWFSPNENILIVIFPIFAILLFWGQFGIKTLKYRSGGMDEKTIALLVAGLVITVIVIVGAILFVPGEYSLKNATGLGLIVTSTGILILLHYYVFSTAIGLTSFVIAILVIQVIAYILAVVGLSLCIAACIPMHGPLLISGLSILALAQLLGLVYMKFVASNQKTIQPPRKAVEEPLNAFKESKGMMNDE
Summary of the method: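 Inhibition of soluble CD47/SIRPalpha ectodomain association by titrated compounds, measured as 665/615 nm time-resolved FRET ratio after sequential 30 min room-temperature incubations.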

[3] = target: T1, Tyrosine-protein phosphatase non-receptor type substrate 1 (Homo sapiens) + Leukocyte surface antigen CD47 (Homo sapiens); assay: CD47-SIRPalpha protein protein interaction - HTRF assay qHTS validation (AID 1347058; active = well fitted curve in the direction sought with a large enough effect in the signal ratio, not every such curve was filed as active; the % refers to the signal ratio; note: 0% is about no effect)
Summary of the method: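 Soluble extracellular domains (6His-CD47, Avi-tag-biotinylated SIRPalpha) in PBS pH 7.4 with 0.05% IGEPAL CA-630. Compounds were preincubated 30 min at RT with CD47 and anti-His-Eu, then SIRPalpha and SAV-XL665 were added. TR-FRET 665/615 ratio.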

[4] = target: T1, Tyrosine-protein phosphatase non-receptor type substrate 1 (Homo sapiens) + Leukocyte surface antigen CD47 (Homo sapiens); assay: CD47-SIRPalpha protein protein interaction - Alpha assay qHTS validation (AID 1347059);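 note: bead proximity luminescence from CD47 binding SIRPalpha after compound preincubation with SIRPalpha; % is set by controls: 0 for no effect and ±100 for the full control effect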
Summary of the method: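 SIRPalpha-biotin 25 nM + cpd, 30 min RT, dark; add CD47-His 12.5 nM, 30 min; add Ni-NTA/SAV beads 10 ug/mL, 30 min; AlphaScreen. Buffer PBS pH 7.4 + 0.05% IGEPAL CA-630. Non-biotinylated SIRPalpha as control inhibitor.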

[5] = target: N-terminal Xaa-Pro-Lys N-methyltransferase 1 (Homo sapiens) (UniProt Q9BV86); assay: qHTS Assay for Inhibitors of N-terminal methyltransferase 1 (NTMT1): LOPAC validation of the NTMT1 SAHH-coupled ThioGlo3 Assay (AID 1347143);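 note: SAH from peptide methylation measured as thiol fluorescence via SAHH coupling and ThioGlo3; nearly all actives have a fitted effect of over 70% in size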; note: potency is the fitted concentration of half-maximal effect; for activity change, negative = inhibition: % is set by controls: 0 for no effect and ±100 for the full control effect
Sequence of N-terminal Xaa-Pro-Lys N-methyltransferase 1 (Homo sapiens) (Q9BV86 whole entry, looked up): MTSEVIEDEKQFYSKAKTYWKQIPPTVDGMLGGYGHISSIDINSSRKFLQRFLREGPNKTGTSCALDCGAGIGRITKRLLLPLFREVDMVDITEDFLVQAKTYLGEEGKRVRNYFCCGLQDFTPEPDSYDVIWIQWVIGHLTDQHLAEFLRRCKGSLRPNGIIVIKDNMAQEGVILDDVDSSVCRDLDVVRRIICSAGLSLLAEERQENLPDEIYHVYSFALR
Summary of the method: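 Steps: dispense 125nM NTMT1; pin-transfer test compounds at several concentrations, with 1uM RCC1-6 peptide as control; incubate 1 min; start with reagent holding 100uM SAM, 10uM SAHH, 15uM ThioGlo3; read at 0 and 30 min.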

[6] = tested on: Zika virus NS2B-NS3 protease (unlinked); assay: Optimization of GU AMC qHTS for Zika virus inhibitors: Unlinked NS2B-NS3 protease assay (AID 1347151); note: nearly all actives have a fitted effect of over 80% in size; note: potency is the fitted concentration of half-maximal effect;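 for activity change, negative = inhibition: 0% = no-inhibitor control and -100% = no-enzyme control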
Summary of the method: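 In this qHTS, compounds acted on 25 nM unlinked Zika NS2B–NS3 in pH 8.0 Tris/Tween buffer. Cleavage of an AMC peptide ran 15 min at room temperature, to about 20% conversion.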

[7] = tested on: Zika virus NS2B-NS3 protease; assay: Primary screen GU AMC qHTS for Zika virus inhibitors (AID 1347154);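 note: 0% = no-inhibitor control and -100% = no-enzyme control; nearly all actives have a fitted effect of over 70% in size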
Summary of the method: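 Unlinked Zika NS2B hydrophilic domain–NS3 protease complex at 25 nM in 10 mM Tris-HCl pH 8.0, 0.01% Tween 20, with an AMC peptide substrate. Fluorescence change (340/450 nm) over 15 min at room temperature, normalized to controls, fitted to 4-parameter Hill.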

[8] = target: Lysine-specific demethylase 5B (Homo sapiens) (UniProt Q9UGL1); assay: Optimization screen for KDM5B Histone Demethylases FDH coupled qHTS against the LOPAC library (AID 1347166); conditions: KDM5B demethylation, FDH-coupled NADH fluorescence (FDH is formaldehyde dehydrogenase); at 57.5 µM (top of the series); note: 0% is about no effect
Sequence of Lysine-specific demethylase 5B (Homo sapiens) (Q9UGL1 whole entry, looked up): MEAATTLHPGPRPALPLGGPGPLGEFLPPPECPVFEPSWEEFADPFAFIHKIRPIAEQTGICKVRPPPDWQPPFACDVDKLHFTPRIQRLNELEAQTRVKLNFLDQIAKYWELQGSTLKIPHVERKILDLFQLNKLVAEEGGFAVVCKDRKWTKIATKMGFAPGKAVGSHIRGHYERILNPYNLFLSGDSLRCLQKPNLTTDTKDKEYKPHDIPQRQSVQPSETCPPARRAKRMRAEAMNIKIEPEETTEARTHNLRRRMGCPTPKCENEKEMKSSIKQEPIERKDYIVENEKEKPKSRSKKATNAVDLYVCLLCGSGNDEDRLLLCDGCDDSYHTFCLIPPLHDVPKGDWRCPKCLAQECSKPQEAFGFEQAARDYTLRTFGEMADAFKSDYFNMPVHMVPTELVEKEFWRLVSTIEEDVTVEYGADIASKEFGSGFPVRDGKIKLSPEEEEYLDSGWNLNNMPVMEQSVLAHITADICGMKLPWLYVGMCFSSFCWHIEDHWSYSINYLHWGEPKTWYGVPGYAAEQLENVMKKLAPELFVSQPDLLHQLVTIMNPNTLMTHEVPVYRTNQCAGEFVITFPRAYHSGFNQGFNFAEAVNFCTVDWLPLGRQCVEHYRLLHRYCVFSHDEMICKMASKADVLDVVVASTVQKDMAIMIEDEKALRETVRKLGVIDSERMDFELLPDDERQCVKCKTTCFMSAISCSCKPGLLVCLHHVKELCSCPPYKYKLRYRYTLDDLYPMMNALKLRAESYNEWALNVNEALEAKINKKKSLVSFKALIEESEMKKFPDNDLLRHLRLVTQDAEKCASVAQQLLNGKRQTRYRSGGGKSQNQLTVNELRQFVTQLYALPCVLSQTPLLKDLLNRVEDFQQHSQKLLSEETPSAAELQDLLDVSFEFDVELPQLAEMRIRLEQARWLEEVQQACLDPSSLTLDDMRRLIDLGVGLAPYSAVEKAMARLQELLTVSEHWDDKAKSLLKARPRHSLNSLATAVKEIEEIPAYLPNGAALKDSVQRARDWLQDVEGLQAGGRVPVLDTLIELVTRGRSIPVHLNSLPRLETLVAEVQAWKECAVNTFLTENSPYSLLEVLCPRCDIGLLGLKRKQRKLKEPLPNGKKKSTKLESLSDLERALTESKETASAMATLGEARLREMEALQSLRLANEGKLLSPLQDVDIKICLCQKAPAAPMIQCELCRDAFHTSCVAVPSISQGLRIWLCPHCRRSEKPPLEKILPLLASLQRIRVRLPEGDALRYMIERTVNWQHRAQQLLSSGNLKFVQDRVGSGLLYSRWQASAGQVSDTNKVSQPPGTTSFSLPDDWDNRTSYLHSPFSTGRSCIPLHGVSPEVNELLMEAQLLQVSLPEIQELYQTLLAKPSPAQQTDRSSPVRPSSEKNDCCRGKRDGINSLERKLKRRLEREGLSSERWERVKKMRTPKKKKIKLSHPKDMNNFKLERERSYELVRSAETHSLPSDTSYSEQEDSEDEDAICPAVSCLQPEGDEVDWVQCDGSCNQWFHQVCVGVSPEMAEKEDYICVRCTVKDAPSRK
Summary of the method: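 KDM5BDeltaAP (200nM final) in 50mM HEPES pH 7.5, 0.01% Tween-20 was preincubated with compound for 10 min at room temperature. A substrate mix of 12.5uM H3K4Me3, 25uM a-ketoglutarate, ascorbate, Fe2+, NAD+ and formaldehyde dehydrogenase was then added. NADH fluorescence (340/450 nm) was read initially and after 30 min.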

[9] = target: Furin (Homo sapiens) (UniProt P09958); assay: Furin counterscreen qHTS for Zika virus inhibitors (AID 1347149);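 note: purified recombinant full-length human furin enzyme at 5 nM; fluorescence gain from furin cutting a BOC-RVRR-AMC peptide substrate over 15 min; top concentration of the series differs between compounds; plate controls were no-inhibitor control for no effect and no-enzyme control for full effect; nearly all actives have a fitted effect of over 70% in size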
Sequence of Furin (Homo sapiens) (P09958 whole entry, looked up): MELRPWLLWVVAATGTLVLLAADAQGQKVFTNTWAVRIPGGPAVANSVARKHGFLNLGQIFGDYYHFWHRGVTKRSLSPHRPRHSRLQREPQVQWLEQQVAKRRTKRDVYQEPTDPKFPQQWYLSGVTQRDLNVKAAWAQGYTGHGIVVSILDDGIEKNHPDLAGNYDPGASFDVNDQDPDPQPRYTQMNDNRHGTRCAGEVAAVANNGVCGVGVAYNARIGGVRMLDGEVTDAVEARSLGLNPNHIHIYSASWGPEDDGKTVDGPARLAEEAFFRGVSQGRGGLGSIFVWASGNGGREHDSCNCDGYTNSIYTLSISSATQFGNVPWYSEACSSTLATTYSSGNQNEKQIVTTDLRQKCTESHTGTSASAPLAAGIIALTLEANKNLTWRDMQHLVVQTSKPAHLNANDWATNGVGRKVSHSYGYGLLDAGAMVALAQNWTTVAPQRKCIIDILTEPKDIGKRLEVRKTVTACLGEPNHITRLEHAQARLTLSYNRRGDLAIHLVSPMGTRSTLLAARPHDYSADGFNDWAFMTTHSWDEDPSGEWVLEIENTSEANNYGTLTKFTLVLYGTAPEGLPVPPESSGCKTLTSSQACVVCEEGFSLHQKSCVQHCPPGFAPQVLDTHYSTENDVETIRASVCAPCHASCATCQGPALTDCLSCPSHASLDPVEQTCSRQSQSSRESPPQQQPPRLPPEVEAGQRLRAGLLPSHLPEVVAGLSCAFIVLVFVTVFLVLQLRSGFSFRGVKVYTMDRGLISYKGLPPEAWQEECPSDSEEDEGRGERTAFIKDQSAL
Summary of the method: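 Counterscreen measures cleavage of 2 microM BOC-RVRR-AMC, below its ~15 microM Km, by 5 nM full-length human furin at pH 7.0 after a 15-min compound preincubation. Inhibition derives from the 15-min fluorescence increase at 37C.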

[10] = tested on: Zika virus NS2B-NS3 protease (linked construct); assay: Confirmatory screen NINDS AMC qHTS for Zika virus inhibitors (AID 1347152);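 note: AMC fluorescence gain from cleaved Bz-Nle-KRR-AMC substrate over 15 min; top concentration of the series differs between compounds; 0% = no-inhibitor control and -100% = no-enzyme control; nearly all actives have a fitted effect of over 70% in size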
Summary of the method: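 Concentration-response confirmation used the NINDS linked protease (NS2B hydrophilic domain joined to NS3 protease domain), 1 nM, with a 15-min compound preincubation. Substrate, Nle-KRR-AMC at 10 microM, was read by UV fluorescence before and after 15 min.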

[11] = tested on: Zika virus NS2B-NS3 protease (unlinked complex); assay: Confirmatory screen GU AMC qHTS for Zika virus inhibitors (AID 1347153)
Summary of the method: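 Unlinked enzyme 25 nM, Tris pH 8.0/0.01% Tween 20; cpd 15 min RT, dark; + AMC substrate 10 µM (Km 18.3 µM); 340/450 nm read at t0 and 15 min; % inhibition → 4-param fit.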

[12] = Confirmatory screen NINDS Rhodamine qHTS for Zika virus inhibitors (AID 1347161);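 note: purified Zika NS2B-NS3 protease with linked NS2B cofactor domain and Rhodamine110 peptide substrate; plate controls were no-inhibitor control for no effect and no-enzyme control for full effect; nearly all actives have a fitted effect of over 60% in size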
Summary of the method: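 In 10 mM Tris-HCl pH 8.0 containing 0.01% Tween 20, linked NS2B-NS3 protease (25 nM final) is exposed to test compounds for 15 min. Cleavage of 1.5 microM Rhodamine110 substrate is tracked by fluorescence over 15 min.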

[13] = Vero cells viability qHTS for Zika virus inhibitors (AID 1347167); note: % is set by controls: 0 for no effect and ±100 for the full control effect
Summary of the method: (§1)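 qHTS titration; 24-48 h compound exposure, 37 degrees C/5% CO2; DMEM, 4% FBS; CellTiter Glo ATP luminescence.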

[14] = HepG2 cells viability qHTS for Zika virus inhibitors (AID 1347168); note: % is set by controls: 0 for no effect and ±100 for the full control effect
Summary of the method: as §1

[15] = target: Parathyroid hormone/parathyroid hormone-related peptide receptor (Homo sapiens) (UniProt Q03431); assay: qHTS for PTHR1 Agonists: Optimization Screen against the NCGC LOPAC library (AID 1347079);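 note: GloSensor cAMP luminescence in HEK-293 GP2 cells expressing human PTHR1 with IBMX; 0% is about no effect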
Sequence of Parathyroid hormone/parathyroid hormone-related peptide receptor (Homo sapiens) (Q03431 whole entry, looked up): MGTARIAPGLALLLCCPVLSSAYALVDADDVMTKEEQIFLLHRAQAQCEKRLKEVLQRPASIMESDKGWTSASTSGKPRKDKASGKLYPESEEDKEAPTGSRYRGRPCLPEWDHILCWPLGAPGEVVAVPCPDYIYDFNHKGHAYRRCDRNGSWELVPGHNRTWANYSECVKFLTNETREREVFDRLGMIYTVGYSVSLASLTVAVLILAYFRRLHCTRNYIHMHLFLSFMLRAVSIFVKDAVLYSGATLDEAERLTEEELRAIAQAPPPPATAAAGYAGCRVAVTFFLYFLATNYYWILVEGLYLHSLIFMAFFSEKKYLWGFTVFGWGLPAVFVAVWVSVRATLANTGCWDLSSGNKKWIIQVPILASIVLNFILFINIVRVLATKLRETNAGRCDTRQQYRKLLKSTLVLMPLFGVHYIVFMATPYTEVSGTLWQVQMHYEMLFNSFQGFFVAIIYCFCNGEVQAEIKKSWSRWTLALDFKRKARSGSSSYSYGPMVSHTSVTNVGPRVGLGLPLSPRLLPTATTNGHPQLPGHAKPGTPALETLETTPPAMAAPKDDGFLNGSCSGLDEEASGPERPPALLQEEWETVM
Summary of the method: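 HEK-293 GP2 cells, PTHR1 + GloSensor cAMP; 3000 cells/well, o/n. Luciferin + IBMX 0.5mM each (stock), 1 hr 37C. Cpd titration, 1 hr 37C. Lum after 15 min RT. Ctrl M-PTH(1-15) top 10uM.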

[16] = tested on: Zika virus NS2B-NS3 protease (linked construct); assay: 384 well plate NINDS Rhodamine confirmatory qHTS for Zika virus inhibitors (AID 1347164); note: potency is the fitted concentration of half-maximal effect; nearly all actives have a fitted effect of over 65% in size
Summary of the method: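 Cleavage of Ac-LKRR-Rhodamine 110 (10 microM final) by linked protease (final 5, 30 or 60 nM) was followed as fluorescence at 485/538 nm after 25 min, room temperature, dark. Compounds preincubated ~15 min.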

CC(N)(C(=O)O)c1ccc(C(=O)O)cc1 (configuration not stated)
inactive: Potency [1] | Potency [2] | outcome [3] | Potency [4] | Potency [5] | Potency [6] | Potency [7] | activity, negative = inhibition [8] -6.58%

CCCn1c(=O)c2[nH]c(C3CCCC3)nc2n(CCC)c1=O
inactive: Potency [1] | Potency [2] | outcome [3] | Potency [4] | Potency [5] | Potency [6] | Potency [7] | activity, negative = inhibition [8] -5.16%

O=C(O)CCC(=O)N1CCCC1C(=O)O (configuration not stated)
inactive: Potency [1] | Potency [2] | outcome [3] | Potency [4] | Potency [5] | Potency [6] | activity, negative = inhibition [8] -3.62%

CCCCCCCCCCCCCCC[C@H](O)[C@H](N)CO
inactive: Potency [1] | Potency [2] | outcome [3] | Potency [4] | Potency [5]

N[C@H]1CONC1=O
inactive: Potency [1] | Potency [2] | outcome [3] | Potency [4] | Potency [5] | Potency [6]

COc1ccccc1N1CCN(CCCNc2c(C)c(=O)n(C)c(=O)n2C)CC1
inactive: Potency [1] | Potency [2] | outcome [3] | Potency [4] | Potency [9] | Potency [10] | Potency [11] | Potency [7] | Potency [12] | activity, negative = inhibition [8] -1.72% | Potency [13] | outcome [14]

CCC1(O)CC2CN(CCc3c([nH]c4ccccc34)[C@@](C(=O)OC)(c3cc4c(cc3OC)N(C=O)C3[C@]45CCN4CC=C[C@@](CC)([C@@H](OC(C)=O)[C@]3(O)C(=O)OC)[C@H]45)C2)C1 (some centres not stated)
inactive: Potency [1] | Potency [2] | outcome [3] | Potency [4] | Potency [15] | Potency [6] | activity, negative = inhibition [8] -9.11%

CC1=C(/C=C/C(C)=C/C=C/C(C)=C\C(=O)O)C(C)(C)CCC1
inactive: Potency [1] | Potency [2] | outcome [3] | Potency [4] | Potency [15] | Potency [7] | activity, negative = inhibition [8] -15.4%

[N-]=[N+]=Nc1ccc(C(=O)CSC[C@H](NC(=O)CC[C@H](N)C(=O)O)C(=O)NCC(=O)O)cc1
inactive: Potency [1] | Potency [2] | outcome [3] | Potency [4] | Potency [5]
active: Potency [6] 7.52 µM

CNCCNS(=O)(=O)c1cccc2cnccc12
inactive: Potency [1] | Potency [2] | outcome [3] | Potency [4] | Potency [6] | Potency [7] | activity, negative = inhibition [8] -11.7%

NC(=O)c1cc[n+](CC2=C(C(=O)O)N3C(=O)[C@@H](NC(=O)[C@@H](c4ccccc4)S(=O)(=O)[O-])[C@H]3SC2)cc1
inactive: Potency [1] | Potency [2] | outcome [3] | Potency [4] | Potency [5] | Potency [6] | activity, negative = inhibition [8] -15.3%

NCCC1CCCC(CCN)N1 (configuration not stated)
inactive: Potency [1] | Potency [2] | outcome [3] | Potency [4] | Potency [5] | Potency [6] | activity, negative = inhibition [8] -5.63%

CC(C)NC[C@H](O)COc1ccc(CC(N)=O)cc1
inactive: Potency [1] | Potency [2] | outcome [3] | Potency [4] | Potency [5] | Potency [7] | activity, negative = inhibition [8] -2.87%

C=CCN1CCc2c(cc(O)c(O)c2Br)[C@@H](c2ccccc2)C1
inactive: Potency [1] | Potency [2] | outcome [3] | Potency [4] | Potency [9] | Potency [10] | Potency [11] | Potency [13] | outcome [14]
active: Potency [5] 35.5 µM | Potency [6] 18.9 µM | Potency [16] 8.91 µM

Brc1c(Br)c(Br)c2[nH]cnc2c1Br
active: Potency [5] 50.1 µM
inactive: Potency [1] | Potency [2] | outcome [3] | Potency [4] | activity, negative = inhibition [8] 0.346%

N=C(N)c1ccc(N)cc1
inactive: Potency [1] | Potency [2] | outcome [3] | Potency [4] | Potency [15] | Potency [6] | activity, negative = inhibition [8] -6.1%

CCCCCCCCCCCCCCCCCCOC[C@H](COP(=O)([O-])OCC[N+](C)(C)C)OC
inactive: Potency [1] | Potency [2] | outcome [3] | Potency [4] | Potency [5] | Potency [6] | activity change, negative = inhibition [7] 2.23% [at 6.83 µM] | activity, negative = inhibition [8] 1.42%

Reference: PubChem BioAssay (NCATS)
